Each structure is given as a SMILES string. Among all 39,000 compounds or so, about 3,300 (8.5%) were called active. The sample as a whole holds a higher share of actives than the screen did.

The test system of this test is HepG2. Put plainly: cytotoxicity call (relative viability < 0.9). The settings on record: 10 µM.
As for `CCCC#Cc1ccc2c(c1)O[C@H](CN(C)S(=O)(=O)c1cccc(OC)c1)[C@H](C)CN([C@H](C)CO)S2(=O)=O`, the cytotoxicity call is “inactive”.

On to `N=C(N=C(N)N)Nc1ccccc1`, for which the cytotoxicity call is “inactive”.

On to `C[N+](C)(C)CCCCNC(=O)[C@@H]1C[C@@H]2C(=O)N[C@@H](CCCC[N+](C)(C)C)C(=O)N2[C@@H]1c1ccc(O)cc1`, for which the cytotoxicity call is “inactive”.

With `Cc1noc(C)c1NC(=O)N(C)C[C@@H]1Oc2c(NC(=O)Nc3cccc4ccccc34)cccc2C(=O)N([C@@H](C)CO)C[C@@H]1C`, the cytotoxicity call is “inactive”.

For the compound `Nc1ccn([C@@H]2O[C@H](CO)[C@@H](O)C2(F)F)c(=O)n1`, the cytotoxicity call is “inactive”.

For `CCOC(=O)[C@H]1C/C=C/C[C@H](C(=O)OCC)C(=O)O[C@H]2[C@@H](OC)O[C@H](CO)[C@@H](OC(=O)c3ccc(Br)cc3)[C@@H]2OC1=O`, the cytotoxicity call was “inactive”.

On to `COc1ccc(CN(C)C[C@@H]2OCCCC[C@@H](C)Oc3ccc(NC(=O)CCC(F)(F)F)cc3C(=O)N([C@@H](C)CO)C[C@@H]2C)cc1`, for which the cytotoxicity call was “inactive”.

As for `CO[C@@H]1CN(C)C(=O)c2ccc(NC(=O)Nc3cccc(F)c3)cc2OC[C@@H](C)N(C(=O)Nc2cccc(F)c2)C[C@H]1C`, the cytotoxicity call was “inactive”.

With `C=CCCN(CC#C[C@H]1Oc2ccccc2S(=O)(=O)N2CCC[C@@H]12)S(=O)(=O)c1ccc(C)cc1`, the cytotoxicity call was “active”.

Turning to `C[C@@H]1CCCCO[C@@H](CN(C)C(=O)Nc2cccc3ccccc23)[C@@H](C)CN([C@H](C)CO)C(=O)c2cc(NS(=O)(=O)c3cccs3)ccc2O1`, the cytotoxicity call is “inactive”.

In the case of `COc1ccc(NC(=O)N(C)C[C@@H]2OCCCC[C@H](C)Oc3ccc(NS(=O)(=O)c4ccccc4)cc3C(=O)N([C@H](C)CO)C[C@H]2C)cc1`, the cytotoxicity call is “inactive”.

Consider `C[C@@H]1CN([C@@H](C)CO)C(=O)c2cc(NC(=O)Nc3ccc(F)cc3)ccc2O[C@@H](C)CCCCO[C@H]1CN(C)CC1CCCCC1`, for which the cytotoxicity call is “active”.

As to `CO[C@H]1CN(C)C(=O)c2cc(NC(=O)NC(C)C)ccc2OC[C@H](C)N(Cc2ccc(-c3ccccn3)cc2)C[C@H]1C`, the cytotoxicity call was “inactive”.

`Cc1cccnc1[C@@H](NC(=O)C1CCN(Cc2ccc(Cl)c(Cl)c2)CC1)c1ccc(Cl)cc1`: the cytotoxicity call is “active”.

With `CN(C)CCCCNC(=O)[C@@H]1C[C@@H]2C(=O)N[C@@H](CCCC[N+](C)(C)C)C(=O)N2[C@@H]1c1cccc(OCCO)c1`, the cytotoxicity call is “inactive”.

As for `O=C(Nc1cccc2cccnc12)[C@@H]1[C@H](c2ccc3ccccc3c2)CC(=O)N1C(=O)OCc1ccccc1`, the cytotoxicity call was “inactive”.

For `C[C@H](CO)N1C[C@H](C)[C@@H](CN(C)Cc2ccc(C(F)(F)F)cc2)Oc2ccc(NC(=O)Nc3ccc(C(F)(F)F)cc3)cc2C1=O`, the cytotoxicity call was “inactive”.

For the compound `C[C@H](CO)N1C[C@H](C)[C@@H](CN(C)Cc2ccc(C(=O)O)cc2)Oc2ccc(NC(=O)Nc3ccc(C(F)(F)F)cc3)cc2CC1=O`, the cytotoxicity call is “inactive”.

On to `COc1oc(C(=O)NC2CCCCC2)c(-c2ccc(Cl)cc2)c1S(=O)(=O)c1ccc(Cl)cc1`, for which the cytotoxicity call is “inactive”.

As for `NC(=O)CSc1nnnn1-c1cccc(O)c1`, the cytotoxicity call was “inactive”.

As for `C[C@@H]1CN([C@H](C)CO)C(=O)c2cccc(NS(C)(=O)=O)c2O[C@H]1CN(C)Cc1ccc(C(=O)Nc2ccccc2N)cc1`, the cytotoxicity call was “inactive”.

For the compound `C[C@H](CO)N1C[C@H](C)[C@H](CN(C)Cc2ccc(C(=O)Nc3ccccc3N)cc2)Oc2ccc(NC(=O)Nc3ccc(F)cc3)cc2CC1=O`, the cytotoxicity call was “inactive”.

As for `C[C@@H]1CCCCO[C@H](CN(C)C(=O)C2CCCCC2)[C@H](C)CN([C@H](C)CO)C(=O)c2cc(NS(=O)(=O)c3ccccc3)ccc2O1`, the cytotoxicity call is “inactive”.

`C[C@@H]1CCCCO[C@@H](CN(C)Cc2ccc3c(c2)OCO3)[C@H](C)CN([C@H](C)CO)C(=O)c2cc(NS(=O)(=O)c3ccccc3)ccc2O1`: the cytotoxicity call was “active”.

As for `C[C@@H]1CN([C@@H](C)CO)C(=O)c2cc(NC(=O)NC3CCCCC3)ccc2O[C@@H](C)CCCCO[C@H]1CN(C)S(=O)(=O)c1cccs1`, the cytotoxicity call was “inactive”.

`CC(C)=CCCC(C)(O)C1CC=C(C)CC1` (stereo unspecified): the cytotoxicity call is “active”.

For `O=C(N[C@@H]1CC=CC[C@H](CC(=O)N(CCO)Cc2ccccc2)C(=O)NCC(c2ccccc2)OC1=O)OCC1c2ccccc2-c2ccccc21` (stereo partly specified), the cytotoxicity call was “inactive”.

`CC(=O)Nc1c(C)[nH]c2ncnn2c1=O`: the cytotoxicity call is “active”.

Turning to `C[C@@H]1CN([C@H](C)CO)C(=O)c2cc(C#Cc3ccncc3)cnc2O[C@@H]1CN(C)C(=O)c1ccccc1F`, the cytotoxicity call was “inactive”.

On to `C[C@H]1CN([C@@H](C)CO)S(=O)(=O)c2ccc(C#Cc3ccncc3)cc2O[C@H]1CN(C)C(=O)Nc1ccc2c(c1)OCO2`, for which the cytotoxicity call is “active”.

As for `Cc1ccc(NC(=N)N=C(N)N)c(C)c1`, the cytotoxicity call was “inactive”.

As to `O=C(C[C@@H]1CC[C@@H]2[C@H](COC[C@@H](O)CN2C(=O)c2ccc3c(c2)OCO3)O1)NCCN1CCCCC1`, the cytotoxicity call was “inactive”.

Take `CCS(=O)(=O)N1C[C@]2(CCN(CC2)S(=O)(=O)c2cn(cn2)C)c2c([nH]c3cc(ccc23)OC)[C@@H]1CO`: the cytotoxicity call is “inactive”.

With `C[C@H](CO)N1C[C@H](C)[C@H](CN(C)Cc2ccc3c(c2)OCO3)OCCCC[C@H](C)Oc2ccc(NC(=O)C3CCCCC3)cc2C1=O`, the cytotoxicity call was “inactive”.

For the compound `C[C@@H]1CN([C@@H](C)CO)C(=O)c2cc(NS(=O)(=O)c3cccs3)ccc2O[C@H]1CN(C)S(C)(=O)=O`, the cytotoxicity call is “inactive”.

In the case of `COc1ccc(NC(=O)Nc2ccc3c(c2)C(=O)N([C@H](C)CO)C[C@H](C)[C@@H](CN(C)S(=O)(=O)c2ccc(F)cc2)OCCCC[C@H](C)O3)cc1`, the cytotoxicity call was “inactive”.

For `C[C@H]1CCCCO[C@@H](CN(C)C(=O)Cc2ccccc2)[C@@H](C)CN([C@@H](C)CO)C(=O)c2cc(NS(=O)(=O)c3ccc(F)cc3)ccc2O1`, the cytotoxicity call is “active”.

As to `C[C@@H]1CCCCO[C@H](CN(C)S(=O)(=O)c2ccc(Cl)cc2)[C@@H](C)CN([C@H](C)CO)C(=O)c2cc(NC(=O)Nc3cccc4ccccc34)ccc2O1`, the cytotoxicity call was “inactive”.

Consider `COc1ccc2c(=O)ccoc2c1`, for which the cytotoxicity call was “inactive”.

On to `COC1CC(OC2C(C)OC(OC3C(C)=CCC4CC(CC5(C=CC(C)C(C6CCCCC6)O5)O4)OC(=O)C4C=C(C)C(O)C5OCC(=CC=CC3C)C45O)CC2OC)OC(C)C1O` (stereo unspecified), for which the cytotoxicity call was “inactive”.

For the compound `C[C@@H]1CCCCO[C@@H](CN(C)Cc2ccc(Cl)c(Cl)c2)[C@@H](C)CN([C@H](C)CO)C(=O)c2cc(NC(=O)CCC(F)(F)F)ccc2O1`, the cytotoxicity call was “inactive”.

For the origin of these results see the antibiotic and cytotoxicity screens of Wong et al. (2023).
